Test results from PubChem BioAssay AID1259421 (Broad Institute, 2018).
Several values for one entry are separate records, joined by “and”; a condition that tells them apart may be missing. Identical values can stand only once. In all, about 6,400 compounds went through this assay and about 610 (9.5%) were called active. Rule as the data show it: active = activity change below about -70%; inconclusive = no clear call, values can overlap the other calls; inactive = above that. Many of the other results were omitted from the sample, so actives are more common in it than they were. The source holds several records for some structures; these can differ, active in one and inactive in another.

Assay: Toxoplasma gondii ME49Luc growth in HeLa cells, luciferase, no IFN-y, primary screen (AID 1259421)
Details: T. gondii ME49Luc in HeLa, 72 h, stronger effect = lower value, concentration not given here

Row | SMILES | activity change, negative = inhibition
1 | C=CC(=O)Nc1ccc2ncnc(Nc3cccc(Br)c3)c2c1 | -18.1% (inactive)
2 | Nc1nnc(Sc2ncc([N+](=O)[O-])s2)s1 | 9.53% (inactive)
3 | COc1cc(O)ccc1C(C)=O | -6.96% (inactive)
4 | Cn1cnc2nc(NCCO)nc(NCc3ccccc3)c21 | -3.03% (inactive)
5 | O=C1C(Cl)=C(NCCN2CCOCC2)C(=O)c2ncccc21 | -78.2% (active)
6 | CCCOc1ccc(S(=O)(=O)N2CCN(CCO)CC2)cc1-c1nc2c(CCC)cn(CC)c2c(=O)[nH]1 | 0.0881% (inactive)
7 | CC1COC2(CCN(c3nc(=O)c4cc(C(F)(F)F)cc([N+](=O)[O-])c4s3)CC2)O1 (stereo not drawn) | 301% (inactive)
8 | COc1ccc(C(=O)NCc2cccnc2)cc1C(=O)NCc1cccnc1 | 7.12% (inactive)
9 | CC1(C)CC[C@]2(C(=O)O)CC[C@]3(C)C(=CC[C@@H]4[C@@]5(C)CC[C@H](O)C(C)(C)[C@@H]5CC[C@]43C)[C@@H]2C1 | -38.2% (inactive) and 16.6% (inactive)
10 | CCCNC(C)C(=O)Nc1ccccc1C (stereo not drawn) | 37.2% (inactive) and -79.6% (active)
11 | CO[C@H]1C[C@H]2CC[C@@H](C)[C@@](O)(O2)C(=O)C(=O)N2CCCC[C@H]2C(=O)O[C@H]([C@H](C)C[C@@H]2CC[C@H](OC(=O)C(C)(CO)CO)[C@H](OC)C2)CC(=O)[C@H](C)/C=C(\C)[C@@H](O)[C@@H](OC)C(=O)[C@H](C)C[C@H](C)/C=C/C=C/C=C/1C | 9.08% (inactive)
12 | CC#CC1(O)CCC2C3CCC4=CC(=O)CCC4=C3C(c3ccc(N(C)C)cc3)CC21C (stereo not drawn) | 32.4% (inactive)
13 | S=c1nc[nH]c2[nH]ncc12 | -6.21% (inactive)
14 | Cn1cnc(=N)c2[nH]cnc21 | 11% (inactive)
15 | CC1(COc2ccc3c(c2)ncn3-c2ccc3cccc(N4CCC(N)CC4)c3n2)COC1 | -73.4% (active)
16 | C[C@H]1[C@H](C)CC[C@]2(C(=O)O)CC[C@]3(C)C(=CC[C@@H]4[C@@]5(C)CC[C@H](O)C(C)(C)[C@@H]5CC[C@]43C)[C@H]12 | -76.6% (active)
17 | N#C/C(=C/c1ccc(O)c(O)c1)C(=O)Nc1ccccc1 | 11.3% (inactive)
18 | CC(C)c1ccc2c(c1)CCC1[C@](C)(CN)CCC[C@]21C (stereo partly drawn) | 3.16% (inactive)
19 | CC(=O)O/N=C1/C(=O)N(Cc2cc(Cl)ccc2Cl)c2ccc(Cl)cc21 | -78.1% (active)
20 | Nc1nonc1C(=Nc1ccc(F)c(Cl)c1)NO | 17% (inactive)
21 | C=C1C(=O)O[C@@H]2[C@H]3C(C)=CC[C@@]34O[C@@]4(C)CC[C@@H]12 | 18.9% (inactive)
22 | CCC(C(=O)O)c1ccc(N2Cc3ccccc3C2=O)cc1 (stereo not drawn) | 122% (inactive)
23 | O=C(C(c1ccccc1)c1ccccc1)N1CCN(CC(O)COc2cccc3ncccc23)CC1 (stereo not drawn) | 10.1% (inactive)
24 | COc1cc2c(Oc3ccc(NC(=O)C4(C(=O)Nc5ccc(F)cc5)CC4)cc3F)ccnc2cc1OCCCN1CCOCC1 | -67.4% (inactive)
25 | COc1c(CC(=O)c2cc3c(cc2O)OC(C)(C)C(O)C3)ccc2c1C=CC(C)(C)O2 (stereo not drawn) | 16.9% (inactive)

Row | SMILES | activity change, negative = inhibition
26 | CO/N=C(\N)c1ccc(-c2ccc(-c3ccc(/C(N)=N/OC)cc3)o2)cc1 | 86.4% (inactive)
27 | NC(=O)c1ccc(I)c([N+](=O)[O-])c1 | 13.7% (inactive)
28 | CC(C)[N+]1(C)C2CCC1CC(OC(=O)C(CO)c1ccccc1)C2 (stereo not drawn) | 0.0846% (inactive)
29 | Cc1cc2nc3c(=O)[nH]c(=O)nc-3n(CC(O)C(O)C(O)CO)c2cc1C (stereo not drawn) | 28.7% (inactive) and -4.94% (inactive)
30 | C[C@H](Cn1cnc2c(N)ncnc21)OCP(=O)(O)O | 8.95% (inactive)
31 | COc1cc([C@@H]2c3cc4c(cc3[C@@H](O[C@@H]3O[C@@H]5CO[C@@H](c6cccs6)O[C@H]5[C@H](O)[C@H]3O)[C@H]3COC(=O)[C@H]23)OCO4)cc(OC)c1O | -72.9% (active)
32 | CC(C)(C)c1cc(O)c(C(C)(C)C)cc1O | 7.89% (inactive)
33 | Cc1cccc(C2CN(C)CCc3c2cc(O)c(O)c3Cl)c1 (stereo not drawn) | -3.35% (inactive)
34 | FC(F)OC(Cl)C(F)(F)F (stereo not drawn) | 4.04% (inactive)
35 | COc1cc2ncnc(Oc3cccc(NC(=O)Nc4cc(C(C)(C)C(F)(F)F)on4)c3)c2cc1OC | -78.4% (active)
36 | CSC1SCC2C(=O)N(C)C(C(C)C)C(=O)OCC(NC(=O)c3cnc4ccccc4n3)C(=O)NC(C)C(=O)N(C)C1C(=O)N(C)C(C(C)C)C(=O)OCC(NC(=O)c1cnc3ccccc3n1)C(=O)NC(C)C(=O)N2C (stereo not drawn) | -84.4% (active)
37 | C[C@@]12CCc3occc3[C@H]1CC[C@@]13C[C@@H](CC[C@H]12)[C@@](O)(CO)C3 | 14.1% (inactive)
38 | C[C@H]1O[C@H](O[C@H]2[C@H](O)[C@@H](O)[C@@H](O[C@H]3[C@H](O)[C@@H](O)[C@H](O)O[C@@H]3CO)O[C@@H]2CO)[C@H](O)[C@@H](O)[C@@H]1N[C@H]1C=C(CO)[C@@H](O)[C@H](O)[C@H]1O | 8.26% (inactive)
39 | CCCCCCCCCCCCCCCC(=O)OC(C)C | 3.86% (inactive)
40 | CC[C@H](CO)Nc1nc(NCc2ccccc2)c2ncn(C(C)C)c2n1 | -9.71% (inactive)
41 | CC(C)C[C@@H](NC(=O)OCC1c2ccccc2-c2ccccc21)C(=O)O | 145% (inactive) and 359% (inactive)
42 | CCOc1ccc(Nc2nc(-c3c(C)nc4ccccn34)cs2)cc1 | -74% (active)
43 | OC1(c2ccc(Cl)cc2)CCNCC1 | 13.9% (inactive)
44 | O=c1[nH]nc(Sc2ncc([N+](=O)[O-])s2)n1-c1ccc2c(c1)OCCO2 | 34.4% (inactive)
45 | O=c1cc(-c2ccccc2)oc2cccc(O)c12 | 21.2% (inactive)
46 | O=C(O)[C@H](O)[C@H](O)[C@@H](O)[C@H](O)[C@H](O)CO | 15.3% (inactive) and -2.15% (inactive)
47 | CC(=O)Nc1ccc(C(=O)O)cc1 | 5.72% (inactive)
48 | N[C@@H]1[C@@H](O)[C@H](O)[C@@H](CO)O[C@H]1O | 1.35% (inactive)
49 | CC(=O)c1cc([N+](=O)[O-])c(Sc2cccc(Cl)c2Cl)s1 | 14.1% (inactive)
50 | CNC(=O)CN(CCN(CCN(CC(=O)O)CC(=O)NC)CC(=O)O)CC(=O)O.[Gd] | 9.1% (inactive)

Row | SMILES | activity change, negative = inhibition
51 | O=C(O)COCCN1CCN(C(c2ccccc2)c2ccc(Cl)cc2)CC1 (stereo not drawn) | 2.12% (inactive) and -3.65% (inactive)
52 | CN(CC(=O)O)C(=N)N | 15.6% (inactive)
53 | CC[C@H](C)[C@H](NC(=O)[C@H](Cc1ccc(O)cc1)NC(=O)[C@@H](NC(=O)[C@H](CCCN=C(N)N)NC(=O)[C@@H](N)CC(=O)O)C(C)C)C(=O)N[C@@H](Cc1cnc[nH]1)C(=O)N1CCC[C@H]1C(=O)O | 8.39% (inactive)
54 | COc1cc2c(cc1OC)C1Cc3ccc(OC)c(OC)c3CN1CC2 (stereo not drawn) | 8.53% (inactive)
55 | OCCOCCN1CCN(C(c2ccccc2)c2ccc(Cl)cc2)CC1 (stereo not drawn) | -71.5% (active)
56 | CN(C)c1ccc(C(=O)NCCCCCCC(=O)NO)cc1 | -59.9% (inactive) and -86.2% (active) and -94.9% (active)
57 | Cc1noc(-c2ccc(CSCCC(=O)O)cc2)c1NC(=O)OC(C)c1ccccc1Cl (stereo not drawn) | 13.3% (inactive)
58 | Cc1ccc(/C=N/NC(=O)c2ccccc2Oc2ccccc2)o1 | 8.19% (inactive)
59 | CC1(C)O[C@@H]2CC3C4CCC5=CC(=O)C=C[C@]5(C)[C@@]4(F)[C@@H](O)C[C@]3(C)[C@]2(C(=O)CO)O1 (stereo partly drawn) | -0.643% (inactive)
60 | C=C1C(=O)O[C@H]2[C@H]1CC/C(C)=C\CC[C@@]1(C)O[C@@H]21 | 7.41% (inactive)
61 | CC(=O)O[C@]1(C(C)=O)CCC2C3C=C(C)C4=CC(=O)CCC4(C)C3CCC21C (stereo partly drawn) | 4.78% (inactive) and -4.91% (inactive)
62 | C=CC(=O)Nc1cccc(Nc2nc(Nc3ccc(OCCOC)cc3)ncc2F)c1 | -10% (inactive)
63 | O=C(O)c1cc(=O)c2c3nc4ccccc4oc-3cc(=O)c2[nH]1 | 1.96% (inactive)
64 | O=C1Cc2c([nH]c3ccc(Br)cc23)-c2ncccc2N1 | 206% (inactive)
65 | Cc1cc(C)c(/C=C2\C(=O)Nc3ccccc32)[nH]1 | 12.4% (inactive) and 24.8% (inactive)
66 | CC(C)(C)CC(=O)OCC(=O)[C@@]1(O)CCC2C3CCC4=CC(=O)C=C[C@]4(C)C3[C@@H](O)C[C@@]21C (stereo partly drawn) | -8.37% (inactive)
67 | CSc1ccc2c(c1)N(CCC1CCCCN1C)c1ccccc1S2 (stereo not drawn) | 31.1% (inactive) and -16.1% (inactive)
68 | CN1CC(=O)N/C1=N/C(=O)Nc1cccc(Cl)c1 | 32.6% (inactive) and 26.4% (inactive)
69 | Cn1cccc1/C=C1\C(=O)NC(=O)c2ccccc21 | -4.19% (inactive)
70 | N#Cc1c(N)nc(SCc2csc(-c3ccc(Cl)cc3)n2)c(C#N)c1-c1ccc(OCCO)cc1 | -62.2% (inactive)
71 | COc1ccc2cc1Oc1ccc(cc1)C[C@H]1c3c(cc4c(c3Oc3cc5c(cc3OC)CCN(C)[C@@H]5C2)OCO4)CCN1C | 12.1% (inactive) and -4.88% (inactive)
72 | C=C[C@@H]1C[C@]1(NC(=O)[C@@H]1C[C@@H](Oc2ncc(OC)c3ccc(Cl)cc23)CN1C(=O)[C@@H](NC(=O)OC(C)(C)C)C(C)(C)C)C(=O)NS(=O)(=O)C1CC1 | -73.7% (active)
73 | COC(=O)[C@@]12OC[C@]34[C@H]([C@@H](O)[C@@H]1O)[C@@]1(C)CC(=O)C(=O)C(C)[C@@H]1C[C@H]3OC(=O)[C@H](OC(=O)/C=C(\C)C(C)C)[C@@H]24 (stereo partly drawn) | -83.7% (active)
